# Source: ChEMBL document CHEMBL3988442, “University of Dundee, Small-Polar-MMV Screening Library” (2021)
# About 1,200 (3.2%) of roughly 38,000 compounds showed an effect of 50% or more. The median lay at about -58%. The sample holds strong results, similar compounds and a random draw of the others, so the mix is not that of the screen.
# System: Plasmodium falciparum
# Test: Calibr Malaria Delayed Death Assay SOP
# Assay type: functional, organism-based
# Set-up: scale not given: in the data most compounds retested in dose-response had high values
# Details: concentration 4.99e-06 (unit not given; other assays of the set use mol/L)
row,SMILES,Percent Effect
1,CCC(=O)N1CCC2(CC1)COc1ccccc1S(=O)(=O)N(C)C2,-32.01%
2,CC1CN(Cc2ccccc2)CCCN1CCCS(C)(=O)=O (configuration not stated),50.52%
3,Cn1cc(C2=CCN(CCCOc3ccc(C(N)=O)cc3)CC2)cn1,-65.42%
4,O=C(O)C(F)(F)F.O=C(O)C(F)(F)F.c1cncc(OC[C@@H]2CCC[C@@]23CN(Cc2nccs2)CCO3)c1,-94.41%
5,CCCC(=O)N1CCC2(CC1)CC(NC(C)=O)c1ccccc1O2 (configuration not stated),-58.82%
6,COc1cc(N2CCC3(CCCN(Cc4ccccn4)C3)C2)ncn1.O=C(O)C(F)(F)F (configuration not stated),-7.04%
7,CN1CCCCCC1C(=O)N1CCCN(c2ccccc2)CC1 (configuration not stated),60.61%
8,Cc1noc(C)c1C(=O)N1CCC2(CC(N(C)c3ccncn3)C2)C1 (configuration not stated),-76.24%
9,Oc1cccc(-c2cc(C3CCN(Cc4cncnc4)C3)ccn2)c1 (configuration not stated),-16.47%
10,CCN(C)Cc1cccc(CNC(=O)NCCc2ccccn2)c1,-13.41%
11,CNC(=O)CS(=O)(=O)C1CCN(S(=O)(=O)c2ccccc2Cl)CC1,-120%
12,O=C(O)C(F)(F)F.O=C(c1ccncc1F)N1CC[C@@H]2CN(c3ncccn3)CCO[C@@H]2C1,-33.14%
13,O=C(c1cccnc1-c1ccoc1)N1C[C@H]2CC[C@@H]1C2,6.669%
14,CN1CCC(C2CCN(Cc3cccc(-n4cccn4)c3)CC2)C1 (configuration not stated),85%
15,O=C(O)C(F)(F)F.O=C(O)C(F)(F)F.c1cnc(N2CCC3(CCN(CC4CCOCC4)CC3)C2)nc1,-33.73%
16,Cc1cccc(CNC2CC3(CCN(CCO)CC3)c3ccccc32)n1.O=C(O)C(F)(F)F.O=C(O)C(F)(F)F (configuration not stated),77.51%
17,CC(Cc1ccccc1F)C(=O)Nc1cccc(OCC(N)=O)c1 (configuration not stated),-53.66%
18,Cc1ccoc1C(=O)N1CCO[C@H]2[C@H](OCc3ccncc3)CC[C@@H]21,-118.2%
19,Cc1nccn1CCCC(=O)N1CCCN(c2cccnn2)CC1,-112.5%
20,O=C(CC1CCCC1)NCCNCc1cccc2c1OCCO2,71.86%
21,CNC(=O)CS(=O)(=O)NC1CCC(C)CC1 (configuration not stated),0.5939%
22,COC(=O)CCCC(=O)N1CCCCC1c1ccc(F)cc1 (configuration not stated),-184.4%
23,COc1ccc([C@@H]2NC(=O)N[C@H]3OCCC[C@H]32)cc1,13.26%

row,SMILES,Percent Effect
1,Cc1ccc(OCCCC(=O)NC(C)c2nnc3n2CCC3)cc1 (configuration not stated),-64.5%
2,CC1N(c2cnn(C)c2)C(=O)COC12CCN(CC1CC1)CC2.O=C(O)C(F)(F)F (configuration not stated),-75.35%
3,CCN(C)C[C@@H]1CN(S(=O)(=O)c2cccc(Cl)c2)C[C@@H]1CO,74.38%
4,Cc1cccc(NC(=O)c2ccc(-n3cncn3)nn2)n1,-82.38%
5,CCSc1ncc(CN2CCC(O)(CN3CCOCC3)C(C)(C)C2)cn1 (configuration not stated),16.41%
6,COc1ccc(C)cc1NC(=O)Nc1cnc(N2CCCC2)nc1,-31.15%
7,CC(C)Nc1ncccc1C(=O)NCc1ncc[nH]1,-116.1%
8,CNc1nc2ncc(Cl)cc2cc1C#N,-168.4%
9,O=S1(=O)CCC(S(=O)(=O)c2cccc(S(=O)(=O)N3CCCCCC3)c2)C1 (configuration not stated),-52.35%
10,CCc1ccc(OCC(O)CN2CCN(CCO)CC2)cc1.Cl.Cl (configuration not stated),-114.3%
11,O=C(Cc1ccccn1)N1C[C@H]2CN(Cc3ccccn3)C[C@H]2C1,-76.72%
12,CN(Cc1ccco1)C[C@H]1OC[C@@H]2CCN(Cc3ccsc3)C[C@@H]21.O=C(O)C(F)(F)F.O=C(O)C(F)(F)F,65.82%
13,COc1cc(-c2cc(NC3CCCC3)nc3[nH]ccc23)nc(N)n1,62.87%
14,CC(C)NC(=O)C1CN(C(=O)CCc2ccccc2)CC12CCOCC2 (configuration not stated),-79.45%
15,CC(C)(C)n1cc(C2=CCN(CCNC(N)=O)CC2)cn1,-173.3%
16,O=C(CSc1ccc2c(c1)OCCO2)NS(=O)(=O)c1ccccc1Br,-14.98%
17,COc1cccc(OCC(=O)N(C)c2cccnc2)c1,-135.2%
18,FC1(F)CCN(Cc2cccnc2)CC12CCN(c1ccccc1)C2.O=C(O)C(F)(F)F.O=C(O)C(F)(F)F.O=C(O)C(F)(F)F (configuration not stated),84.58%
19,COCCNC(=O)N1CCSC2(CCCCC2)C1,-161%
20,N#Cc1ccccc1CN1CCc2sccc2C1,-109.2%
21,Cn1cc(CN2CCC3(CC2)CCN(C(=O)c2cscn2)C3)cn1.O=C(O)C(F)(F)F,-97.69%
22,CCOCC1CN(S(=O)(=O)C2CC2)Cc2ncn(CC3CC3)c21 (configuration not stated),-12.84%
23,CCOc1cc(C(=O)n2cc(C)cn2)cc(OCC)c1OCC,-156.8%

row,SMILES,Percent Effect
1,Cc1cc(S(=O)(=O)N2CCCN3CCCC3C2)ccc1F (configuration not stated),67.89%
2,C[C@H](NC(=O)OC(C)(C)C)c1nnc(S(=O)(=O)Cc2cccc(F)c2)o1,-198.9%
3,C[C@@H]1CN(CCC(=O)NCc2ccccc2Cl)C[C@@]1(O)C1CC1,46.32%
4,Cc1ccc(OCCC(=O)N2CCOCC2c2ncon2)cc1C (configuration not stated),-113.3%
5,CCN1CC2(CCC1=O)CCN(Cc1cscn1)CC2,-71.85%
6,CSCC(=O)N(Cc1ccccn1)Cc1ccccc1C,-232.7%
7,CCS(=O)(=O)CC(=O)NCC1(c2c(F)cccc2F)CCCC1,-98.46%
8,CN1CCN([C@@H]2CCN(Cc3cccc(-n4cccn4)c3)C[C@H]2O)CC1,-47.29%
9,O=C(NCc1ccco1)[C@@H]1CCO[C@@H]2CCN(c3ncccn3)C[C@H]21.O=C(O)C(F)(F)F,-31.43%
10,Cc1cnc(C(=O)NCC(c2ccc(C)o2)N2CCOCC2)cn1 (configuration not stated),-124.5%
11,CC(Cn1cccn1)NCc1nc(-c2cccs2)no1 (configuration not stated),-237.8%
12,O=C1NCCCC12CCN(S(=O)(=O)N1CCOCC1)C2 (configuration not stated),-32.12%
13,Cc1nn(CCNS(=O)(=O)NCc2ccccc2)c(C)c1Cl,-125.5%
14,COc1cc(CNCC(O)c2ccc(C)cc2)cc2c1OCCO2.Cl (configuration not stated),46.91%
15,CN(C)CCN1CCN(Cc2cccs2)Cc2cccnc21.O=C(O)C(F)(F)F.O=C(O)C(F)(F)F.O=C(O)C(F)(F)F,77.04%
16,CN(Cc1noc(C2CC2)n1)C1CCN(CCc2cccs2)C1 (configuration not stated),-58.32%
17,Cc1cnc(C)c(N2CCCC(CO)(Cc3cccc(Cl)c3)C2)n1 (configuration not stated),-85.57%
18,COc1cncc(-n2nc(C)c(CC(C)=O)c2C)c1,-95.89%
19,O=C(NCCSc1ccccc1F)NCc1cccnc1,-28.43%
20,CC(C)(C)n1ncc2c1NC(=O)CC2c1c(F)cccc1F (configuration not stated),-175.8%
21,Cl.Cl.c1csc(N2[C@H](Cn3cncn3)C[C@@H]3CNCC[C@@H]32)n1,-62.09%
